From PubChem BioAssay (NCI)
Compounds without any hit were thinned out: in the full panel of roughly 83,000, 20% have a hit.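 Growth was measured after 48 h exposure to one concentration of compound in 96-well plates. Values under 10 count as active.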 Unmarked numbers belong to inactive results. Active and inactive are the calls of the source.

Key:
Assay in all cases: NCI-60 one-dose screen, 48 h (100 = growth as untreated, 0 = no growth, -100 = all killed)
Conditions in all cases: 10 µM unless noted
HCT-15 colon = system: HCT-15 colon
HT29 colon = system: HT29 colon
SNB-75 CNS = system: SNB-75 CNS
SNB-19 CNS = system: SNB-19 CNS
PC-3 prostate = system: PC-3 prostate
SK-MEL-5 melanoma = system: SK-MEL-5 melanoma
UACC-62 melanoma = system: UACC-62 melanoma
LOX IMVI melanoma = system: LOX IMVI melanoma
SK-MEL-28 melanoma = system: SK-MEL-28 melanoma
U251 CNS = system: U251 CNS

SMILES | growth (HCT-15 colon) | growth (HT29 colon) | growth (SNB-75 CNS) | growth (SNB-19 CNS) | growth (PC-3 prostate) | growth (SK-MEL-5 melanoma) | growth (UACC-62 melanoma) | growth (LOX IMVI melanoma) | growth (SK-MEL-28 melanoma) | growth (U251 CNS)
C=C(C)[C@@H]1CC[C@]2(C)[C@H](CC=C3[C@@H]4CC(C)(C)CC[C@]4(C(=O)NCC#CCN4CCN(C)CC4)CC[C@]32C)[C@@]1(C)CCC#N | 21.4% | 26.8% | 67% | 72.5% | 37.3% | 53.4% | 79% | 12.3% | 96.9% | 
Cc1[nH]nc2ccc(-c3nc4cnc(N5CCN(C)CC5)cn4c3Nc3ccc(F)cc3Br)cc12 | 27.8% | 4.1% (active) | 82.7% | 45.4% | 47.6% | 75.4% | 17.9% | -10.4% (active) | 62.8% | 
N=c1c2cc(-c3ccccc3)oc2ncn1/N=C/c1ccccc1 | 36.9% | 73.6% | 67% | 87.5% | 71.9% | 90.8% | 47.6% | 66.3% | 83.4% | 
C#CCOc1ccccc1C(Nc1ccccc1)c1nnnn1C1CCCCC1 (stereo unspecified) | 95.5% | 105% | 102% | 94.7% | 92.6% | 99.6% | 63.3% | 95.4% | 101% | 
CCN(CC)CCN1C(=O)c2c(c3c4cccnc4[nH]c3c3ccc4ccccc4c23)C1=O | 58.7% | 66.7% | 54.3% | 59.5% | 59.2% | 80% | 69.2% |  | 106% | 
CCN(CC)CCN1C(=O)c2c(c3c4cc(Br)ccc4[nH]c3c3ccc4ccccc4c23)C1=O | -88.6% (active) | -69.9% (active) | 77% | -92.7% (active) | -80.9% (active) | -83.6% (active) | 31.7% |  | -70.1% (active) | -86.3% (active)
CS(=O)c1nccc(-c2c(-c3ccc(F)c(OCCc4ccc(F)cc4)c3)nc3sccn23)n1 (stereo unspecified) | 11.7% | 7.84% (active) | 88.7% | 70.8% | 60.5% | 99.1% | 86% | 19.9% | 64.8% | 
Cc1cc(=O)n2nc(-c3c[nH]c4ccccc34)sc2n1 | 93.5% | 107% | 99.8% | 97.3% | 98.3% | 98.5% | 92% | 95.7% | 96.5% | 
COCCOc1ccc(-c2csc(NC(=O)CN3CCN(CCO)CC3)n2)cc1NS(=O)(=O)c1cccc2c(N(C)C)cccc12 | 85% | -68.5% (active) | 88.6% | 62.2% | 76.1% | 86.5% | 80.5% | 11.8% | 30.8% | 
COc1ccc(N)cc1C(=O)Nc1cccc(-c2cc(=O)c3c(OC)c(OC)c(OC)cc3o2)c1 | 44.7% | 56.5% | 93.1% | 76.6% | 74.1% | 41% | 61.2% | 44.3% | 86.6% | 
N#C/C(=C\c1ccc(N2CCCCC2)cc1)C(=O)Nc1sc2c(c1C#N)CCC2 | 95% | 98.8% | 86.8% | 99.2% | 91.5% | 98.7% | 90.2% | 89.8% | 95.2% | 
C=C(C)C(=O)O[C@H]1C[C@@]2(C)OC(=CC2=O)/C(C)=C\[C@H]2OC(=O)C(=C)[C@H]12 | 1.22% (active) | 1.99% (active) | 33.3% | 49.1% | -2.26% (active) |  |  | -58.6% (active) |  | 6.75% (active)
Cc1ccccc1NC1CC(=O)N(c2ccc(Cl)cc2Cl)C1=O (stereo unspecified) | 101% | 104% | 90.9% | 95.6% | 97.2% | 94.4% | 99.8% | 94.4% | 105% | 
COc1ccc(-c2ccc3c4c(cccc24)C(=O)N(N2C(=O)c4cccc5cccc(c45)C2=O)C3=O)cc1 | 99.1% | 99.1% | 73.4% | 96.3% | 87.7% | 99.6% | 96.8% |  | 106% | 104%
C=C(C)C(=O)O[C@H]1C[C@@]2(C)OC(=CC2=O)/C(CO)=C\[C@H]2OC(=O)C(=C)[C@H]12 | -19.5% (active) | -12.2% (active) | -0.788% (active) | 42.2% | -3.05% (active) |  |  | -94.1% (active) |  | -17.7% (active)
CS(=O)(=O)c1nccc(-c2c(-c3ccc(F)c(OCc4ccc(F)cc4)c3)nc3sccn23)n1 | 70% | 85.5% | 106% | 75.4% | -17.3% (active) | 96.7% | 81.1% | 19.9% | 61.6% | 
C=C1C(=O)O[C@@H]2C[C@@H](C)[C@H](OC)CC(=O)[C@](C)(OC(C)=O)C[C@H](OC(=O)/C(C)=C\C)[C@@H]12 | 58.9% | 59.5% | 78.7% | 99.1% | 83.6% |  |  | 84.4% |  | 91.5%
CCN1C/C(=N\S(=O)(=O)c2ccccc2)N(CC)C1=S | 101% | 108% | 91.3% | 98.2% | 110% | 102% | 95.2% | 99.3% | 104% | 
O=C1c2c(c3c4ccc(Br)cc4oc3c3[nH]c4ccccc4c23)C(=O)N1CCO | 53% | 58.3% | 88.7% | 32.8% | 51.6% | 17.3% | 23.5% | 7.54% (active) | 70.2% | 
CC1(C)CC[C@]2(C(=O)N3CCCN(CC#N)CC3)CC[C@]3(C)C(=CC[C@@H]4[C@@]5(C)CC[C@H](O)C(C)(C)[C@@H]5CC[C@]43C)[C@H]2C1 | 19.1% | 34.7% | 90.5% | 78.3% | 26.7% | 32.2% | 54.6% | -83.7% (active) | 72% | 
CC1OC(O[C@@H]2[C@H](O)C(CO)OC(O[C@H]3COC(O[C@H]4CC[C@]5(C)[C@H]6CC[C@]78OC[C@@]9(CCC(C)(C)C[C@H]97)[C@H](O)C[C@@]8(C)[C@]6(C)CC[C@H]5C4(C)C)[C@@H](OC4OC(CO)[C@@H](O)[C@@H](O)[C@@H]4O)[C@@H]3O)[C@H]2OC2OC[C@@H](O)[C@@H](O)[C@@H]2O)[C@@H](O)[C@@H](O)[C@H]1O (stereo partly specified) | -52.8% (active) | -79% (active) | -87.1% (active) | -69.2% (active) | -85.4% (active) |  |  | -82.7% (active) |  | -86.8% (active)
C=C1C(=O)O[C@@H]2C[C@@H](C)CCC(=O)[C@](C)(OC(C)=O)C[C@H](OC(=O)/C(C)=C\C)[C@@H]12 | 60.9% | 52.5% | 80.6% | 90.6% | 79.1% |  |  | 54.8% |  | 88.8%
C=C1C(=O)O[C@@H]2/C=C(/C)C3=CC(=O)[C@@](C)(C[C@H](OC(=O)/C(C)=C\C)[C@@H]12)O3 | -2.86% (active) | -38.7% (active) | 44.4% | 64.4% | 36.6% |  |  | -44.8% (active) |  | 28.8%
COc1ccc(NC(=O)[C@H](C)N)cc1C(=O)Nc1cccc(-c2cc(=O)c3c(OC)c(OC)c(OC)cc3o2)c1 | 49.6% | 69.8% | 84.5% | 65.8% | 71.6% | 57.9% | 63.5% | 49.8% | 88.2% | 
O=C(O)c1ccc(-n2cc(CNc3ccc(Cl)cc3)c(-c3ccc(F)cc3)n2)cc1 | 79.6% | 112% | 131% | 96.5% | 89% | 84.8% | 77.4% | 84.3% | 95.6% | 
C=C1C(=O)O[C@@H]2C[C@@H](C)/C=C\C(=O)[C@](C)(OC(C)=O)C[C@H](OC(=O)/C(C)=C\C)[C@@H]12 | -26% (active) | -48.6% (active) | 38.2% | 60.1% | 1.27% (active) |  |  | -75.1% (active) |  | 2.55% (active)
COc1cc(CNC(=O)/C=C/c2ccccc2)ccc1OCC(=O)NO | 101% | 104% | 85.3% | 98.9% | 91% | 100% | 92.3% | 91.9% | 107% | 
C#C[C@]1(O)CC[C@H]2[C@@H]3CC=C4c5sc(Nc6cc(Cl)ccn6)nc5CC[C@]4(C)[C@H]3CC[C@@]21C | 3.75% (active) | 21.4% | -33.2% (active) | -1.08% (active) | 7.93% (active) | -58.9% (active) | -17% (active) |  | -47.3% (active) | 15.1%
NS(=O)(=O)c1ccc(Nc2nc(N/N=C/c3ccc([N+](=O)[O-])cc3)nc(Nc3ccccc3)n2)cc1 | 86.5% | 24.6% | 45.4% | 20.4% | 50.2% | 32.3% | 45.1% | -20.6% (active) | 35.2% | 
